# Compounds without any hit were thinned out: in the full panel of roughly 83,000, 20% have a hit.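 Negative percent growth values reflect cell death: -40 means 40% of the cells present at the start died, and -100 means all died.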 A number with no mark means an inactive call. Activity calls are given as the source filed them. Rule for the calls: active = growth percent below 10; inactive = the rest.
# Key:
# Experiment in all cases: NCI-60 one-dose screen, 48 h (100 = growth as untreated, 0 = no growth, -100 = all killed)
# Conditions in all cases: 10 µM unless noted
# [1] = test system: NCI-H23 lung
# [2] = test system: NCI-H226 lung
# [3] = test system: NCI-H322M lung
# [4] = test system: HOP-62 NSCLC
# [5] = test system: NCI-H460 lung
# [6] = test system: HOP-92 NSCLC
# [7] = test system: NCI-H522 lung
# [8] = test system: A549/ATCC NSCLC
# [9] = test system: 786-0 renal
# [10] = test system: COLO 205 colon
# [11] = test system: DU-145 prostate
# [12] = test system: K-562 leukemia
# [13] = test system: MALME-3M melanoma
# [14] = test system: MDA-MB-231 breast
# [15] = test system: RXF 393 renal
# [16] = test system: SF-268 CNS
# [17] = test system: SF-295 CNS
# [18] = test system: SF-539 CNS
# [19] = test system: UACC-257 melanoma
# [20] = test system: M14 melanoma
SMILES,growth [1],growth [2],growth [3] [%],growth [4] [%],growth [5],growth [6],growth [7],growth [8],growth [9],growth [10],growth [11],growth [12],growth [13],growth [14],growth [15],growth [16],growth [17],growth [18],growth [19],growth [20] [%]
O=C(N/N=C\c1ccc(Cl)cc1Cl)c1ccncc1,103%,102%,106,112,105%,87.9%,84.8%,91%,90.5%,118%,111%,96.7%,99.1%,98.9%,118%,98.7%,103%,105%,104%,100
CN1CCCN(C(c2ccccc2)c2ccc(Cl)cc2)CC1 (centres undefined),91.4%,93.9%,100,94.2,93%,60.4%,103%,107%,73.3%,103%,107%,90%,98.8%,95.8%,86.8%,82.3%,92.2%,96.9%,–,–
CCCCOC(=O)c1ccccc1O,108%,105%,112,110,113%,111%,125%,113%,109%,115%,120%,131%,104%,104%,161%,117%,110%,106%,99.4%,–
C=C1CC2(OC1=O)C(=O)N(C)c1ccc(I)cc12 (centres undefined),-62.6% (active),-37.3% (active),50.6,58.9,-57% (active),-95.7% (active),-56.9% (active),-19.3% (active),-71.5% (active),-84.2% (active),-95.2% (active),-50% (active),-77.1% (active),-2.19% (active),-73.4% (active),-75% (active),55.4%,-88.2% (active),-69.3% (active),–
CC(=O)C[n+]1ccc(C)cc1Sc1ccccc1C,91%,107%,102,99.1,104%,94.9%,98.1%,112%,93.5%,116%,98.1%,102%,102%,89.3%,134%,93%,96.8%,88.5%,97.8%,–
Cc1cc2c(C(C)C)c(O)c(O)c(C=Nc3ccccc3[N+](=O)[O-])c2c(O)c1-c1c(C)cc2c(C(C)C)c(O)c(O)c(C=Nc3ccccc3[N+](=O)[O-])c2c1O,71.4%,82.8%,89.2,83.4,87%,61%,64.4%,52%,96.1%,94.7%,94.6%,34.9%,93.5%,74.4%,83.2%,73.5%,82%,97.2%,92.6%,88
CCOC(=O)c1c[nH][nH]c1=O,93.4%,101%,122,89.2,106%,111%,103%,125%,94.3%,124%,117%,116%,129%,108%,110%,110%,112%,94.9%,59.1%,–
O=C1C=C[C@H](O)[C@@]2(CO)O[C@@H]12,93.1%,71.3%,114,126,121%,64.6%,-60.6% (active),144%,102%,3.59% (active),95.6%,4.07% (active),77.7%,105%,23.1%,100%,109%,70.1%,108%,–
COC1OC(COC(C)=O)C(OC(C)=O)C(OC(C)=O)C1OC(C)=O (centres undefined),98%,91.1%,101,97.9,115%,92.8%,71.9%,91.5%,98.8%,98.7%,111%,102%,96.9%,90%,114%,101%,90.1%,98.4%,85%,–
Cc1ccc(C)c2c1CCC2=O,95.4%,91.4%,101,93.2,97.4%,94.7%,96.7%,114%,99.6%,114%,102%,133%,103%,117%,87.9%,96.8%,91.6%,95.6%,107%,–
NCCCN1CCCC1=O,101%,109%,96.9,112,113%,105%,92.6%,91%,105%,111%,114%,114%,99.1%,108%,122%,113%,111%,109%,97.3%,113
CC(c1ccccc1)N1C(=O)CSC1=S (centres undefined),51.2%,83.2%,74.9,59.2,0.475% (active),47.5%,-14.2% (active),78.8%,21.2%,1.28% (active),26.9%,5.61% (active),79.3%,29.9%,-25% (active),24.9%,101%,-59.7% (active),55.3%,28.7
CC(=O)c1cc(O)ccc1O,92.9%,98%,97.4,89.3,108%,58.9%,100%,103%,94.5%,123%,114%,91.7%,111%,96.6%,88.8%,109%,104%,92.5%,104%,101
NC(=O)c1cc2c3ccccc3ccn2c1-c1ccccc1,18.7%,23.3%,46.3,24.3,0.187% (active),32.7%,53.1%,22.8%,17.4%,-13.2% (active),5.57% (active),4.64% (active),86%,29.3%,25.5%,22%,4.09% (active),-19.7% (active),64.9%,11.3
Cc1cc(=O)n(Nc2ccccc2)c(O)c1C#N,97.4%,94%,92.4,86,105%,102%,100%,106%,101%,104%,109%,92.5%,105%,103%,124%,102%,101%,104%,116%,–
CC(=O)Nc1ccc(C(=O)c2ccc(S(=O)(=O)Nc3ccccc3)cc2)cc1,231%,102%,73.2,100,97.8%,74.2%,84.4%,81.3%,156%,92.4%,117%,112%,99.5%,88.1%,100%,104%,109%,94.7%,69.6%,91.8
CC(=O)O[C@H]1CC[C@]2(C)C3=C(C(=O)C[C@H]2C1(C)C)[C@]1(C)CC[C@H]([C@H](C)CCC(=O)O)[C@@]1(C)CC3=O,98.3%,107%,105,95.4,89.8%,107%,81.8%,101%,107%,103%,108%,86.8%,98.1%,107%,110%,111%,96.4%,96.2%,113%,–

# From PubChem BioAssay (NCI)
